Experiment [1] has as its system C33A. As to the kind of experiment: Primary qHTS to identify gynecologic anti-cancer compounds using libraries of approved drugs and bioactive compounds (AID 1345084). Also: nearly all actives have a fitted effect of over 55% in size. The conditions noted are these: Gynecologic cancer cell panel viability, ATPlite luminescence, 48 h; series mostly up to 57.5 µM. In short, it runs like this: (§1)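 Five-concentration response, 48 h; readout is ATP-driven luciferase luminescence.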
On the technique in general: In qHTS, concentration-response curves come from the screen itself.

The test system of experiment [2] is CAOV3. The experiment is described as above. The conditions noted are these: Gynecologic cancer cell panel viability, ATPlite luminescence, 48 h; series mostly up to 57.5 µM. In short, it runs like this: as §1
(ATP-based viability assays read luminescence as a measure of living cells.)

Experiment [3] has as its system CASKI. The experiment is described as above. The settings on record: Gynecologic cancer cell panel viability, ATPlite luminescence, 48 h; series mostly up to 57.5 µM. Put shortly:
as §1

Experiment [4] deals with Es-2. Described as above. The conditions noted are these: Gynecologic cancer cell panel viability, ATPlite luminescence, 48 h; series mostly up to 57.5 µM. In short, it runs like this:
as §1

Experiment [5] has as its system HeLa. The experiment is described as above. The conditions noted are these: Gynecologic cancer cell panel viability, ATPlite luminescence, 48 h; series mostly up to 57.5 µM. In short, it runs like this:
as §1

Experiment [6] has as its system Hek293T. The experiment is described as above. The settings on record: Gynecologic cancer cell panel viability, ATPlite luminescence, 48 h, control line for the selectivity index; series mostly up to 57.5 µM. In short, it runs like this:
as §1

Experiment [7] relates to JEG-3. Described as above. The settings on record: Gynecologic cancer cell panel viability, ATPlite luminescence, 48 h; series mostly up to 57.5 µM. Put shortly:
as §1

Experiment [8] concerns OV90. The description is as above. The conditions noted are these: Gynecologic cancer cell panel viability, ATPlite luminescence, 48 h; series mostly up to 57.5 µM. In short, it runs like this: as §1
Experiment [9] deals with PA-1. Described as above. The settings on record: Gynecologic cancer cell panel viability, ATPlite luminescence, 48 h; series mostly up to 57.5 µM. In short, it runs like this:
as §1

For experiment [10], the system named is SKOV3. The experiment is described as above. The settings on record: Gynecologic cancer cell panel viability, ATPlite luminescence, 48 h; series mostly up to 57.5 µM. Put shortly:
as §1

For experiment [11], the system named is Tov-21-G. The description is as above. The conditions noted are these: Gynecologic cancer cell panel viability, ATPlite luminescence, 48 h; series mostly up to 57.5 µM. In short, it runs like this: as §1
Experiment [12] has as its system Tov112D. The description is as above. The conditions noted are these: Gynecologic cancer cell panel viability, ATPlite luminescence, 48 h; series mostly up to 57.5 µM. Put shortly: as §1
Experiment [13] can be described thus: Drug repurposing screens with cells derived from glioblastoma tumor samples (AID 1345199). Also: nearly all actives have a fitted effect of over 40% in size. The conditions noted are these: GBM patient neurospheres viability, ATP luminescence, 48 h. In short, it runs like this: (§2)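 Four patient lines of CD133+ GBM neurospheres were screened at several concentrations; hits were retested in those lines plus three slower-growing GBM lines, using 48-hour treatment and ATP-based viability.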

Experiment [14] concerns astro. The experiment is described as above. The settings on record: viability, ATP luminescence, 48 h; series mostly up to 45.9 µM. In short, it runs like this:
as §2

Results filed as inconclusive are left out. Unmarked numbers belong to inactive results. The source made the active and inactive calls. Calls follow the shape of the dose curve; as a rule, active = well fitted curve in the direction sought with a large enough effect; inconclusive = small, poorly fitted or top-dose-only effect, or another doubt; inactive = no such curve, though single readings can be large; an effect the other way counts as inactive or inconclusive.
% is scaled to controls: 0 for no effect and ±100 for the full control effect; potency is read from the fitted curve at half-maximal effect.

In the case of `C=C[C@H]1CN2CC[C@H]1C[C@@H]2[C@@H](O)c1ccnc2ccccc12`, the Potency result in [1], in experiment [2], in experiment [3], in experiment [4], in experiment [5] and in [6] was “inactive” in each case. Further, the Potency entry in experiment [7], in experiment [8], in experiment [9], in [10], in [11] and in experiment [12] was “inactive” throughout. For the same compound, the Potency result in experiment [14] was “inactive”. Moreover, the activity, negative = cell killing in experiment [13] (at 45.9 µM (top of the series), tumour line B) is -7.16%; in experiment [13] (at 45.9 µM (top of the series), tumour line D), -9.4%; in experiment [13] (at 46.1 µM (top of the series), tumour line C), 15.7%. In [13] (tumour line A), the Potency was 17.8 µM (active).
Consider `CN(C)CCc1c[nH]c2ccc(CN3CCN(C)S3(=O)=O)cc12`, for which the Potency result in experiment [1], in experiment [2], in experiment [3], in [4], in experiment [5] and in [6] was “inactive” each time. The Potency entry in [7], in [8], in [9], in [10], in experiment [11] and in experiment [12] was “inactive” in each case.
Regarding `Clc1ccc(N2C[C@H]3CC[C@@H](C2)N3)nn1`, the Potency entry in experiment [1], in [2], in experiment [3], in [4], in experiment [5] and in experiment [6] was “inactive” each time. Further, the Potency entry in experiment [7], in [8], in experiment [9], in experiment [10], in experiment [11] and in experiment [12] was “inactive” in each case.
As to `CC(C)=C1CC[C@]23CO[C@H](C2)[C@@](O)(C(=O)O)CCC13` (some centres undefined), the Potency entry in [1], in experiment [2], in experiment [3], in experiment [4], in experiment [5] and in experiment [6] was “inactive” in each case. Besides, the Potency entry in experiment [7], in [8], in experiment [9], in experiment [10], in experiment [11] and in experiment [12] was “inactive” in each case.
Consider `CN[C@H]1[C@H](O)[C@H](O[C@@H]2[C@@H](O)[C@H](O[C@H]3O[C@H]([C@H](C)O)[C@@H](O)[C@H](O)[C@H]3N)[C@@H](N)C[C@H]2N)OC[C@@]1(C)O`, for which the Potency entry in [1], in [2], in experiment [3], in experiment [4], in experiment [5] and in experiment [6] was “inactive” throughout. For the same compound, the Potency entry in experiment [7], in [8], in experiment [9], in experiment [10], in experiment [11] and in experiment [12] was “inactive” each time.
As to `COC(=O)C12C(=O)C(C)(O)C(=O)C1(C)C(C)=CC1C34CCC(OC3=O)C(C)(CO)C4CCC12C` (centres undefined), the Potency entry in experiment [1], in experiment [2], in experiment [3], in [4], in experiment [5] and in experiment [6] was “inactive” each time. The Potency result in experiment [7], in experiment [8], in [9], in experiment [10], in [11] and in experiment [12] was “inactive” throughout.
Turning to `COC1CC(=O)C23C(=O)NC(CC(C)C)C2C(C)=C(C)C(OO)C3/C=C(\C)CCC(O)C1O` (centres undefined), the Potency entry in [1], in [2], in [3], in experiment [4], in experiment [5] and in [6] was “inactive” each time. Also, the Potency entry in experiment [7], in experiment [8], in experiment [9], in [10], in [11] and in experiment [12] was “inactive” in each case.
On to `CN1[C@H]2C[C@H](OC(=O)[C@H](CO)c3ccccc3)C[C@@H]1[C@@H](O)C2`, for which the Potency result in experiment [1], in experiment [2], in [3], in [4], in [5] and in experiment [6] was “inactive” each time. The Potency result in [7], in experiment [8], in [9], in experiment [10], in [11] and in experiment [12] was “inactive” throughout.
Take `OC1(c2ccc(Cl)cc2)c2ccccc2C2=NCCN21` (centres undefined): the Potency result in experiment [1], in experiment [2], in experiment [3], in experiment [4], in [5] and in experiment [6] was “inactive” throughout. In addition, the Potency entry in [7], in [8], in experiment [9], in experiment [10], in experiment [11] and in experiment [12] was “inactive” throughout.
With `CCCCCCn1c(=O)c(C(=O)Nc2ccc(C(=O)OCCC)cc2)c(O)c2ccccc21`, the activity change, negative = cytotoxicity was -0.0211% [at 11.6 µM] in [1]; 20.9% [at 11.6 µM] in [2]; 4.2% [at 11.6 µM] in experiment [3]; 9.25% [at 11.6 µM] in [4]; 18.5% [at 11.6 µM] in experiment [5]; 10.5% [at 11.6 µM] in [6]. Moreover, the activity change, negative = cytotoxicity in experiment [7] was -0.73% [at 11.6 µM]; in [8], 9.17% [at 11.6 µM]; in experiment [9], 1.75% [at 11.6 µM]; in [10], -0.233% [at 11.6 µM]; in [11], 0.105% [at 11.6 µM]; in experiment [12] it was 27% [at 11.6 µM].
Consider `CCC(C)(C#N)O[C@@H]1O[C@H](CO)[C@@H](O)[C@H](O)[C@H]1O` (some centres undefined), for which the Potency entry in experiment [1], in experiment [2], in experiment [3], in [4], in experiment [5] and in [6] was “inactive” in each case. Moreover, the Potency result in experiment [7], in experiment [8], in experiment [9], in experiment [10], in experiment [11] and in experiment [12] was “inactive” each time.
For the compound `CO[C@H]1[C@H](O)[C@H](O[C@H]2CC[C@]3(C)C4CC[C@]5(C)[C@H](C6=CC(=O)OC6)CC[C@]5(O)C4CC[C@@H]3C2)O[C@@H](C)[C@@H]1O` (some centres undefined), the Potency in [1] was 89.1 nM (active); in experiment [2], 126 nM (active); in experiment [3] it was 224 nM (active); in experiment [4] it was 79.4 nM (active); in experiment [5] it was 89.1 nM (active); in experiment [6], 89.1 nM (active). Further, the Potency in experiment [7] was 178 nM (active); in [8] it was 282 nM (active); in experiment [9] it was 89.1 nM (active); in [11], 31.6 nM (active).
Regarding `C[C@@](O)(COc1ccc(C#N)cc1)C(=O)Nc1ccc(C#N)c(C(F)(F)F)c1`, the Potency entry in experiment [1], in experiment [2], in experiment [3], in experiment [4], in experiment [5] and in experiment [6] was “inactive” throughout. In addition, the Potency entry in experiment [7], in experiment [8], in [9], in experiment [10], in experiment [11] and in [12] was “inactive” each time.
